Hits are enriched below; roughly 21% of the tested compounds scored in any of these assays.
Pf growth 96h: inhibits malaria parasite growth, 96 h. 320,000 compounds, 6.9% hits. Potency, µM (top dose mostly 28.7 µM), for inactives: at the highest dose activity change, negative = inhibition, usual class: inhibitors. P. falciparum luciferase reporter growth, 96 h; also: potency is read from the fitted curve at half-maximal effect; % is scaled to controls: 0 for no effect and ±100 for the full control effect
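Infected RBCs, 2% Hct / 0.05% parasitemia final; luciferase-reporter P. falciparum; cpd 96 h, 37 C, 5% CO2; luciferase detection reagent; luminescence.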
Giardia FBPA inh: Giardia lamblia aldolase inhibition; A8B2U2; purified Giardia FBPA; Potency, µM (titrated, usually from 59.6 µM), without a hit: at the top dose activity, negative = inhibition, hits mostly inhibitors; 290,000 compounds, 0.71% hits; also: potency is read from the fitted curve at half-maximal effect; % is scaled to controls: 0 for no effect and ±100 for the full control effect; nearly all actives have a fitted effect of over 55% in size
Target sequence (A8B2U2 whole entry, looked up): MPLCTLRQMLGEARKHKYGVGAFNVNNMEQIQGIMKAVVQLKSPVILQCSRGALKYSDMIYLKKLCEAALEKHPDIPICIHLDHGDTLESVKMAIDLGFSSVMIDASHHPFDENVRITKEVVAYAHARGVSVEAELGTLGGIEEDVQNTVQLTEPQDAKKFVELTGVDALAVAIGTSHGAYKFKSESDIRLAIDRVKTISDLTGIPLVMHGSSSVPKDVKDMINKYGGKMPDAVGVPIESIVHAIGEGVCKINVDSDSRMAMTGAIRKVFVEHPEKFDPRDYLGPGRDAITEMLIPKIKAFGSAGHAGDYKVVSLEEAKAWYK
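Giardia FBPA (40 nM reagent) was preincubated 10 min at RT with compound (up to 57.5 uM final), then substrate plus GAPDH/TPI/NAD/arsenate coupling system with diaphorase/resazurin was added; resorufin fluorescence (525/598 nm) was read after 20 min.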
Pf growth 48h: P. falciparum growth inhibition at 48 hours (one generation) | 310,000 compounds, 5.9% hits | Potency, µM (titrated, usually from 28.7 µM), for inactives: top-dose activity change, negative = inhibition, actives largely listed as inhibitors | P. falciparum luciferase growth in erythrocytes, 48 h; also: potency is read from the fitted curve at half-maximal effect; % is scaled to controls: 0 for no effect and ±100 for the full control effect
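Luciferase-expressing P. falciparum in infected erythrocytes (2% hematocrit, 0.1% parasitemia final) in RPMI 1640/0.5% Albumax were exposed to compound for 48 hours at 37 C, 5% CO2; growth read as luminescence.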
NS1 inh: blocks influenza NS1 protein function. Potency, µM (series often up to 46.1 µM), without a hit: at the top dose activity, positive = more growth. 270,000 compounds, 0.4% hits. AID 2326; calls by dose curve; also: potency is read from the fitted curve at half-maximal effect; actives are rising curves; nearly all actives have a fitted effect of over 50% in size
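Growth recovery, yeast-based: influenza A NS1 expressed in S. cerevisiae causes slow growth, and suppressors are detected by OD600. The parent strain without NS1 is used as positive control.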
Shiga inhibitor: blocks Shiga toxin action in Vero cells | Vero cells, Shiga toxin protein synthesis inhibition reporter | inhibition, % at 38.7 µM | 290,000 compounds, 9.2% hits | AID 2315; in the data active = inhibition mostly above about 28%, no sharp cut-off; inactive = mostly below about 43%; also: 0% is about no effect
Cycloheximide cs: counter-screen hit for Shiga toxin inhibitors, cycloheximide; cell reporter, cycloheximide protein synthesis inhibition counterscreen; max response, %; 300,000 compounds, 12% hits; in the data active = max response mostly above about 13%, no sharp cut-off; inactive = mostly below about 14%; also: read at 38.3 µM for the half of the compounds with a filed dose; 0% is about no effect
* = called active by the depositor; ? = inconclusive; nt = no result shown; [ ] = another dose, or the depositor's remark. Unless noted, calls follow the shape of the dose curve; as a rule, active = well fitted curve in the direction sought with a large enough effect; inconclusive = small, poorly fitted or top-dose-only effect, or another doubt; inactive = no such curve, though single readings can be large; an effect the other way counts as inactive or inconclusive.

SMILES | Pf growth 96h | Giardia FBPA inh | Pf growth 48h | NS1 inh | Shiga inhibitor | Cycloheximide cs
CCOc1ccc(CC(=O)N/N=C/c2cccnc2)cc1 | 2.0% | 4.7% | 7.2% | -1.4% | -6.5 | -1.6
CCCC(=O)Nc1cc(-c2cn3cccnc3n2)ccc1OC | 35.0% | -0.4% | 56.1% | -1.4% | -11.1 | 1.1
Nc1ccccc1CCCC(=O)O | nt | nt | nt | -1.1% | nt | nt
O=S(=O)(c1ccc(Br)cc1)c1nc(-c2ccco2)oc1NCCCn1ccnc1 | ? | nt | 8.28µM* | nt | nt | nt
COc1ccc(-n2ncc3c(NC(C)C)ncnc32)cc1 | -4.5% | -9.7% | 75.5% | -7.0% | 68.8 | 43.9*
CNS(=O)(=O)c1cn(CC(=O)NCc2ccc(F)cc2)cc1S(=O)(=O)NC | 11.1% | 11.2% | 13.4% | -6.6% | -6.0 | -2.2
CC(=O)c1cccc(NC(=S)NC(=O)c2ccccc2Cl)c1 | -2.8% | -28.9% | 13.1% | 7.5% | 83.3* | 21.2*
CCN1C(=O)[C@H]2[C@H]3[C@H](O)[C@H](O)C/C(=N/NC(=O)OCc4ccc(OC)cc4)[C@H]3CC[C@@H]2C1=O | nt | -1.1%[12.9 µM] | nt | nt | nt | nt
N#C/C(=C/c1ccc([N+](=O)[O-])cc1)C(=O)Nc1ccccc1O | -20.0% | -14.3% | -4.2% | -10.3% | 74.3* | 62.4*
CCNc1ncc2nc(-c3cccs3)c(=O)n(-c3ccccc3)c2n1 | nt | 2.7% | nt | nt | nt | nt
OC(CNCc1cccc(Cl)c1)c1ccccc1 (centres undefined) | 8.4% | -7.4% | 2.08µM* | -0.2% | -5.0 | 4.9
COc1ccc2c(c1)C(c1ccccc1)NC(=O)C2 (centres undefined) | 79.5% | nt | 5.0% | nt | nt | nt
COc1ccc(OC)c(Nc2nc3nonc3nc2N2CCCC(C)C2)c1 (centres undefined) | ? | 4.5% | -7.0% | -1.1% | -4.0 | -2.5
N/C(=N\OC(=O)/C=C/c1ccccc1)c1ccc(Cl)cc1 | ? | 0.9% | -11.0% | -4.0% | 17.5 | 15.5*
COCc1cc(CN2CCN(CCc3ccccc3)C(CCO)C2)ccc1OC (centres undefined) | -26.1% | 15.3% | -20.4% | 4.5% | 0.6 | -0.7
CC(C)COC(=O)C1[C@H]2C(=O)N(Cc3cccs3)C[C@]23C=C[C@H]1O3 (some centres undefined) | -3.0%[5.75 µM] | 8.5% | 4.4% | 4.8% | -0.2 | -2.4
C=CCn1c(O)c(N=Nc2c(C)n(C)n(-c3ccccc3)c2=O)c(=O)[nH]c1=S | 6.57µM* | -24.3% | -21.5% | -18.2% | -7.8 | -2.1
Cc1ccccc1C(=O)c1cccn1CC(=O)NCc1ccc2c(c1)OCO2 | ? | 7.3% | 15.8% | -61.7% | 50.9 | 22.9*
CC(=O)c1ccc(NC(=O)CCNC(=O)c2ccc(Cl)cc2)cc1 | -0.7% | -2.7% | -8.0% | -1.1% | 35.6 | 1.4
Cc1ccc(-c2nc3cccnc3s2)cc1NS(=O)(=O)c1ccc2c(c1)OCCO2 | -13.1% | 10.2% | ? | 29.6% | 19.1* | 39.9*
O=C(CSCc1ccccc1)Nc1cccc(F)c1 | ? | -3.6% | 75.6% | -2.6% | 76.6* | 38.1*
CC1(C)CC(=O)c2c(oc3cc(O)c(O)cc23)C1 | 58.2% | 3.15µM* | nt | -8.2% | -5.2 | 6.0
COc1ccccc1NC(=O)Cn1ccn(-c2cccc3ccccc23)c(=O)c1=O | -2.8% | nt | ? | nt | nt | nt
CCCCc1nc2cc(C(=O)N3CCCCC3CC(=O)OCC)ccc2o1 (centres undefined) | 8.0% | 0.5% | 23.7% | 8.8% | 36.9 | 31.4*
Cc1cc(OCC(=O)Nc2ccccc2C)no1 | -5.9% | nt | -11.1% | nt | nt | nt
COc1ccc(NC(=S)c2ccncc2)cc1 | 10.4µM* | -28.1% | 13.9% | 7.0% | 8.2 | -1.8
O=C(NCCc1ccccc1)c1ccc(-c2ccccc2C(F)(F)F)o1 | -5.7% | -4.6% | 21.0% | -42.8% | -9.3 | 1.2
CCOc1ccccc1C1c2[nH]c3ccccc3c2C[C@H]2C(=O)N(C3CCN(Cc4ccccc4)CC3)CC(=O)N12 (some centres undefined) | 0.738µM* | 4.6% | 0.928µM* | 5.8% | 20.7 | 6.7
Cc1ccc(C(=O)Nc2cc(Cl)ccc2OC(=O)c2ccc(C)cc2)cc1 | 0.465µM* | -6.0% | ? | -23.8% | 97.8* | 35.7*

Source: PubChem BioAssay
